PubChem BioAssay (EPA / NIEHS)
Values joined by “and” are separate entries in the source; they are usually repeats but may differ in a detail not shown here. Equal values may be shown once. Some compounds were tested as several samples or in several runs, with calls that do not always agree. Active and inactive are the calls of the source. The calls were made as follows: active = hit-call score of the fitted dose curve at least 0.9, where 1 is the maximum; inactive = score below 0.9.

Test: CCTE_Shafer_MEA_dev_burst_duration_mean: CCTE's Neural Network Formation Assay for Mean Burst Duration, Shafer Lab (AID 2284045);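 as to AC50: curve fitted for loss meaning shorter burst duration than DMSO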
Experimental: CCTE_Shafer_MEA_dev assay is conducted using Axion Biosystems 48 well microelectrode array (MEA) plates and Maestro recording system. Each well of the MEA plate contains a grid of 16 microelectrodes embedded in the culture surface. Electrically active cells, such as neurons, can be cultured over the electrodes, and electrical activity in these cells can be recorded extracellularly. The spontaneous firing of neurons is captured from each electrode on a microsecond timescale providing both temporally and spatially precise data. […] The CCTE_Shafer_MEA_dev assay uses primary cultures of rat cortical neurons. Recordings are made on days post-plating 5, 7, 9 and 12. As these cultures mature over time, neural networks develop functional activity and form cohesive networks in which electrical activity can be highly coordinated. CCTE_Shafer_MEA_dev_burst_duration_mean is 1 of 19 assay components of the CCTE_Shafer_MEA_dev assay. It measures the average time interval from the first spike (action potential firing) to the last spike in a singe-electrode burst (temporally-clustered group of spikes) during a recording in a microelectrode array (MEA) using Axion Biosystems Maestro 768 channel amplifier with the AxIS adaptive spike detector. The mean burst duration is averaged across the actively bursting electrodes to report a well-mean value. To collapse across multiple recordings made on days post-plating 5, 7, 9 and 12, the trapezoidal area-under-the-curve of the component is calculated.Data from the assay component CCTE_Shafer_MEA_dev_burst_duration_mean was analyzed into 1 assay endpoint. This assay endpoint, CCTE_Shafer_MEA_dev_burst_duration_mean, was analyzed in the negative analysis fitting direction relative to DMSO as the negative control and baseline of activity. Using a type of functional reporter, gain or loss-of-signal activity can be used to understand electrical activity.
On the day prior to culture, each well was coated thoroughly with 150 uL of 0.05% polyethyleneimine (PEI, Sigma Cat P3143) in 50 mM HEPES (Sigma Cat H7523) at a pH of 8. The plate was incubated at 37C for one hour. PEI was rinsed out with 500 uL of sterile water three times. Plates were stored at 4C until the day of culture. This culture was plated at a seeding density of 1.5 x 10^5 cells/well on a 48-well MEA plate, prepared as described above. Cells were administered via a 25 uL media/laminin ([…]; Sigma Cat L2020-1MG) drop directly onto the microelectrode array, as adding the cells with the laminin results in better attachment than pre-coating with laminin. After 2 hours, an additional 475 uL of cortical media was added and the cells returned to the incubator. Exposure starts at day 0 of plating and is continued over twelve days of network development until the experiment is terminated. Cells are fed with fresh medium on DIV 5 and 9, following the recordings on those days. The entire volume of media in the well is exchanged and any vehicle or compound treatment is renewed. Complete details are found in OP-NHEERL/ISTD/SBB/TJS/2015-03-r0 (available on request, email shafer.tim@epa.gov). Measurement of the electrical activity is non-invasive, and recordings can be made from the same plate over multiple different days of the culture. In cortical neurons, this allows for the measurement of extracellular action potentials over the period during which networks form in the MEA plate.

| SMILES | outcome | AC50 |
| --- | --- | --- |
| Cc1ccc(-c2c(Cl)nc(C#N)n2S(=O)(=O)N(C)C)cc1 | inactive | – |
| CC(C)(C)c1ccc(CSc2cnn(C(C)(C)C)c(=O)c2Cl)cc1 | – | 1.67 nM (active) |
| COC(=O)N(OC)c1ccccc1COc1ccn(-c2ccc(Cl)cc2)n1 | inactive | 129 nM (active) |
| CNC(=O)ON=CC(C)(C)SC | inactive | – |
| C=CC1(C)OC(=O)N(c2cc(Cl)cc(Cl)c2)C1=O (stereo not drawn) | inactive | – |
| CCNc1nc(Cl)nc(NC(C)C)n1 | inactive | – |
| CCCCC(CC)COC(=O)c1ccccc1C(=O)OCC(CC)CCCC (stereo not drawn) | inactive | 3180 nM (active) |
| COP(=S)(OC)Oc1nc(Cl)c(Cl)cc1Cl | inactive | – |
| C=CCC1=C(C)[C@@H](OC(=O)[C@@H]2[C@@H](C=C(C)C)C2(C)C)CC1=O | inactive | – |
| COc1ccc(C(c2ccc(OC)cc2)C(Cl)(Cl)Cl)cc1 | inactive | – |
| COP(N)(=O)SC (stereo not drawn) | inactive | – |
| CCOC(=O)CC(SP(=S)(OC)OC)C(=O)OCC (stereo not drawn) | inactive | – |
| C=CCC1=C(C)C(OC(=O)C2C(C=C(C)C)C2(C)C)CC1=O (stereo not drawn) | inactive | – |
| CCOc1cc(Oc2ccc(C(F)(F)F)cc2Cl)ccc1[N+](=O)[O-] | – | 6990 nM (active) |
| CCCCNC(=O)OCC#CI | – | 4.03 µM (active) and 1.28 µM (active) |
| CCCCOC(=O)c1ccccc1C(=O)OCCCC | inactive | – |
| N#Cc1nn(-c2c(Cl)cc(C(F)(F)F)cc2Cl)c(N)c1S(=O)C(F)(F)F (stereo not drawn) | inactive | – |
| CN(C)C(=S)SSC(=S)N(C)C | – | 1.55 nM (active) |
| Cc1c(F)c(F)c(COC(=O)C2C(/C=C(\Cl)C(F)(F)F)C2(C)C)c(F)c1F (stereo not drawn) | inactive | – |
| CO/C=C(/C(=O)OC)c1ccccc1Oc1cc(Oc2ccccc2C#N)ncn1 | – | 1.55 µM (active) and 2.03 µM (active) |
| CCCCNC(=O)n1c(NC(=O)OC)nc2ccccc21 | inactive | – |
